From PubChem BioAssay come the findings set out here.

The structures appear in SMILES notation.

One assay is described as follows: binders of probe aFSTL3 on microarray, primary screen, stem cell growth factor project, biochemical, small-molecule microarray, fluorescence 635/667 (AID 1064).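 Further: measures binding of the biotinylated anti-FSTL3 antibody to printed compounds.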 To be noted: higher = more signal.
For the compound `CC(C)C[C@@H]1NC(=O)[C@H]2C[C@@H](C(=O)NCCCCCCNC(=O)CS)[C@@H](c3cccc(OCCO)c3)N2C1=O`, the composite z-score was -0.206. The compound `CCOC(=O)C1=CCC(c2ccc([N+](=O)[O-])cc2)N(S(=O)(=O)c2ccc(C)cc2)C1` (centres undefined) showed a composite z-score of 0.557. Consider `CN(C)CCCNC(=O)[C@@]1(Cc2ccccc2I)c2ccccc2C(=O)N(Cc2ccccc2C(F)(F)F)[C@H]1c1ccc(CO)cc1`, for which the composite z-score was determined as 0.459.

Consider `O=C1OCC=C[C@H]2OC34C=CCN(c5ccc6ccccc6c5)C(=O)[C@H]3N(CCCO)C(=O)[C@@H]4[C@@H]12` (some centres undefined), for which the composite z-score came to 0.714. `CC(=O)NCCCC[C@@H]1NC(=O)[C@H]2C[C@@H](C(=O)NCCCCCC[N+](C)(C)C)[C@@H](c3cccc(OCCO)c3)N2C1=O` gave a composite z-score of -0.374. `C=CCOC(=O)[C@@H]1[C@H]2C(=O)O[C@H](c3ccccc3)[C@H](c3ccccc3)N2[C@H](c2ccc(OCCOC(=O)[C@@H]3C[C@@H]4C(=O)NCC(=O)N4[C@@H]3c3cccc(OCCO)c3)cc2)[C@@]12C(=O)Nc1ccc(I)cc12` came in with a composite z-score of -0.112. The compound `CC(C)OC(=O)CC(=O)CC(O)c1ccc(C#N)cc1` (centres undefined) returned a composite z-score of 0.401.

With `C=CCNC(=O)[C@H]1[C@@H]2C(=O)O[C@@H](c3ccccc3)[C@@H](c3ccccc3)N2[C@@H](c2ccc(O)cc2)[C@]12C(=O)N(C(=O)OCCOC)c1ccc(C#CCCO)cc12`, the composite z-score amounted to 0.174. `C=CC[C@@]1(C(=O)O)N=C(c2ccc(OCCCO)cc2)O[C@@H]1c1ccccc1N=[N+]=[N-]` showed a composite z-score of 1.44. In the case of `CC(=O)NCCCC[C@@H]1NC(=O)[C@@H]2C[C@H](C(=O)NCCCCN(C)C)[C@H](c3ccc(O)cc3)N2C1=O`, the composite z-score is 0.641. `CCOC(=O)C1=C[C@@H](CC)N(S(=O)(=O)c2ccc(C)cc2)[C@H]1c1ccccc1` displayed a composite z-score of 0.119. Compound `Cc1ccc([C@H]2[C@H](C(=O)O)[C@H](Sc3ccccc3)[C@@H](C(C)C)N2S(=O)(=O)c2ccc(C)cc2)cc1` had a composite z-score of -0.182. The compound `COCCOC(=O)N1C(=O)[C@@]2(c3cc(C#CCNC(N)=O)ccc31)[C@H](c1ccc(OCCO)cc1)N1[C@H](c3ccccc3)[C@H](c3ccccc3)OC(=O)[C@H]1[C@@H]2C(=O)N1CCc2cc(OC)c(OC)cc2C1` came in with a composite z-score of 0.187. `C=C[C@@H](COC(C)=O)N(Cc1ccc([N+](=O)[O-])cc1)S(=O)(=O)c1ccc(Br)cc1`: the composite z-score came out at 0.381. Turning to `CCCCC(CC)C(O)C1C=CC2C(=O)N(c3ccccc3)C(=O)C2N1Nc1ccccc1` (centres undefined), the composite z-score was determined as 0.0807.

As to `COC(=O)C[C@H]1O[C@]2(C(=O)N(Cc3ccccc3)c3ccc(NC(C)=O)cc32)[C@@H](C)[C@@H]1[Si](C)(C)c1ccc(OC)cc1`, the composite z-score was -0.383. With `COCCOC(=O)N1C(=O)[C@@]2(c3ccccc31)[C@H](C(=O)NC[C@H](O)c1ccccc1)[C@H]1C(=O)O[C@H](c3ccccc3)[C@H](c3ccccc3)N1[C@@H]2c1ccc(OCCO)cc1`, the composite z-score was -0.242. The compound `O=C(O)[C@@]1(Cc2ccccc2)N=C(c2ccc(OCCCO)cc2)O[C@H]1c1ccccc1` registered a composite z-score of 0.447.

For `O=C/C=C/c1ccc2c(c1)OCO2`, the composite z-score was -0.23.

The compound `CCCC[C@@H]1C[C@H]1[C@@H](NC(=O)c1ccc(-c2ccccc2)cc1)c1ccc(-c2ccccc2)cc1` came in with a composite z-score of -0.129. Consider `C=CCOC(=O)[C@H]1[C@@H]2C(=O)O[C@@H](c3ccccc3)[C@@H](c3ccccc3)N2[C@@H](c2ccc(OCCOC(=O)[C@@H]3C[C@@H]4C(=O)NCC(=O)N4[C@@H]3c3ccc(O)cc3)cc2)[C@]12C(=O)Nc1ccccc12`, for which the composite z-score is -0.214. With `O=C1O[C@@H](c2ccccc2)[C@@H](c2ccccc2)N2[C@@H](c3ccc(O)cc3)[C@]3(C(=O)Nc4ccc(C#CC5=CCCCC5)cc43)[C@@H](C(=O)O)[C@H]12`, the composite z-score was 0.638. On to `CC(=O)Nc1cc(Br)ccc1C(=O)O`, for which the composite z-score was -0.135.

The compound `CC(C)(C)OC(=O)CC[C@@]1(C(=O)O)N=C(c2ccc(OCCCO)cc2)O[C@@H]1c1ccccc1N=[N+]=[N-]` returned a composite z-score of 1.09.

A further assay in a line: binders from COS7 lysate, DM2A8 probe, primary screen, torsin A project, cell lysate, small-molecule microarray, fluorescence 635/667 (AID 1065). To be noted: higher = more signal, COS7 lysate expressing mutant human TOR1A.
In turn, `COCCOC(=O)N1C(=O)[C@@]2(c3cc(C#CCC(C(=O)OC)C(=O)OC)ccc31)[C@H](c1ccccc1OCCO)N1[C@H](c3ccccc3)[C@H](c3ccccc3)OC(=O)[C@H]1[C@@H]2C(N)=O` returned a composite z-score of 0.532. As for `CC(C)NC(=O)[C@@H]1c2ccccc2C(=O)N(Cc2ccccc2Cl)[C@H]1c1ccc(CO)cc1`, the composite z-score is 0.337. Regarding `COc1ccc(CCNC(=O)[C@@]2(c3ccc([N+](=O)[O-])cc3)CC(=O)N(CC34CC5CC(CC(C5)C3)C4)[C@@H]2c2ccc(CO)cc2)cc1`, the composite z-score was found to be 0.441. With `COc1ccc(CCNC(=O)[C@@H]2c3ccccc3C(=O)N(Cc3ccc(OC(F)(F)F)cc3)[C@H]2c2ccc(CO)cc2)cc1`, the composite z-score amounted to 0.321.

On to `CCOC(=O)[C@H]1C[C@H]2O[C@@]23C[C@H]1C(=O)N1CCCC1[C@@H]3O[Si](C)(C)C(C)(C)C` (some centres undefined), for which the composite z-score was -0.537. The same measure, in the same setting: the result for `Cc1cc(C)cc(N2C(=O)CS(=O)(=O)C2c2cccc([N+](=O)[O-])c2)c1` (centres undefined) reads 0.661. The same measure, in the same setting: to `O=C(CS)NCCCCCCNC(=O)[C@H]1C[C@H]2C(=O)N3CCC[C@H]3C(=O)N2[C@H]1c1cccc(OCCO)c1` belongs 0.7; to `C=CC(COC(C)=O)NS(=O)(=O)c1ccc(Br)cc1` (centres undefined), 0.58; to `CCCC[C@H]1OB(O)C[C@H]2C1=C(C)C[C@H]1C(=O)N(Cc3ccccc3)C(=O)[C@H]12`, 0.383.

The compound `O=C1OCCC/C=C\[C@H]2OC34C=CCN(Cn5nnc6ccccc65)C(=O)[C@H]3N(CCCCCO)C(=O)[C@@H]4C12` (some centres undefined) gave a composite z-score of -0.126. The same measure, in the same setting: to `CC(C)C[C@@H]1NC(=O)[C@@H]2C[C@H](C(=O)NCCCCCC[N+](C)(C)C)[C@H](c3ccc(O)cc3)N2C1=O` belongs 0.349; to `CC(C)C[C@@H]1NC(=O)[C@H]2C[C@@H](C(=O)NCCCCCCNC(=O)CS)[C@@H](c3cccc(OCCO)c3)N2C1=O`, 0.0281; to `CCOC(=O)C1=CCC(c2ccc([N+](=O)[O-])cc2)N(S(=O)(=O)c2ccc(C)cc2)C1` (centres undefined), -0.0288.

`CN(C)CCCNC(=O)[C@@]1(Cc2ccccc2I)c2ccccc2C(=O)N(Cc2ccccc2C(F)(F)F)[C@H]1c1ccc(CO)cc1` returned a composite z-score of -1.14. Compound `O=C1OCC=C[C@H]2OC34C=CCN(c5ccc6ccccc6c5)C(=O)[C@H]3N(CCCO)C(=O)[C@@H]4[C@@H]12` (some centres undefined) displayed a composite z-score of -2.17. Compound `CC(=O)NCCCC[C@@H]1NC(=O)[C@H]2C[C@@H](C(=O)NCCCCCC[N+](C)(C)C)[C@@H](c3cccc(OCCO)c3)N2C1=O` had a composite z-score of 0.645.

`C=CCOC(=O)[C@@H]1[C@H]2C(=O)O[C@H](c3ccccc3)[C@H](c3ccccc3)N2[C@H](c2ccc(OCCOC(=O)[C@@H]3C[C@@H]4C(=O)NCC(=O)N4[C@@H]3c3cccc(OCCO)c3)cc2)[C@@]12C(=O)Nc1ccc(I)cc12`: the composite z-score was 0.948.

`CC(C)OC(=O)CC(=O)CC(O)c1ccc(C#N)cc1` (centres undefined) yielded a composite z-score of 0.435. In turn, `C=CCNC(=O)[C@H]1[C@@H]2C(=O)O[C@@H](c3ccccc3)[C@@H](c3ccccc3)N2[C@@H](c2ccc(O)cc2)[C@]12C(=O)N(C(=O)OCCOC)c1ccc(C#CCCO)cc12` displayed a composite z-score of 1.93. Same read-out and setting: the result for `C=CC[C@@]1(C(=O)O)N=C(c2ccc(OCCCO)cc2)O[C@@H]1c1ccccc1N=[N+]=[N-]` reads -0.0147. In the case of `CC(=O)NCCCC[C@@H]1NC(=O)[C@@H]2C[C@H](C(=O)NCCCCN(C)C)[C@H](c3ccc(O)cc3)N2C1=O`, the composite z-score is -0.241.

In turn, `CCOC(=O)C1=C[C@@H](CC)N(S(=O)(=O)c2ccc(C)cc2)[C@H]1c1ccccc1` displayed a composite z-score of -0.872.

Consider `Cc1ccc([C@H]2[C@H](C(=O)O)[C@H](Sc3ccccc3)[C@@H](C(C)C)N2S(=O)(=O)c2ccc(C)cc2)cc1`, for which the composite z-score is -0.126. The compound `COCCOC(=O)N1C(=O)[C@@]2(c3cc(C#CCNC(N)=O)ccc31)[C@H](c1ccc(OCCO)cc1)N1[C@H](c3ccccc3)[C@H](c3ccccc3)OC(=O)[C@H]1[C@@H]2C(=O)N1CCc2cc(OC)c(OC)cc2C1` showed a composite z-score of -0.0389. Compound `C=C[C@@H](COC(C)=O)N(Cc1ccc([N+](=O)[O-])cc1)S(=O)(=O)c1ccc(Br)cc1` came in with a composite z-score of -0.339.

The compound `CCCCC(CC)C(O)C1C=CC2C(=O)N(c3ccccc3)C(=O)C2N1Nc1ccccc1` (centres undefined) showed a composite z-score of 0.34. Regarding `COC(=O)C[C@H]1O[C@]2(C(=O)N(Cc3ccccc3)c3ccc(NC(C)=O)cc32)[C@@H](C)[C@@H]1[Si](C)(C)c1ccc(OC)cc1`, the composite z-score is -0.148. Compound `COCCOC(=O)N1C(=O)[C@@]2(c3ccccc31)[C@H](C(=O)NC[C@H](O)c1ccccc1)[C@H]1C(=O)O[C@H](c3ccccc3)[C@H](c3ccccc3)N1[C@@H]2c1ccc(OCCO)cc1` returned a composite z-score of 0.591. `O=C(O)[C@@]1(Cc2ccccc2)N=C(c2ccc(OCCCO)cc2)O[C@H]1c1ccccc1`: the composite z-score was -0.647. The compound `O=C/C=C/c1ccc2c(c1)OCO2` gave a composite z-score of -0.508.

The compound `CCCC[C@@H]1C[C@H]1[C@@H](NC(=O)c1ccc(-c2ccccc2)cc1)c1ccc(-c2ccccc2)cc1` returned a composite z-score of 0.0257.

`C=CCOC(=O)[C@H]1[C@@H]2C(=O)O[C@@H](c3ccccc3)[C@@H](c3ccccc3)N2[C@@H](c2ccc(OCCOC(=O)[C@@H]3C[C@@H]4C(=O)NCC(=O)N4[C@@H]3c3ccc(O)cc3)cc2)[C@]12C(=O)Nc1ccccc12` had a composite z-score of 0.454. For `O=C1O[C@@H](c2ccccc2)[C@@H](c2ccccc2)N2[C@@H](c3ccc(O)cc3)[C@]3(C(=O)Nc4ccc(C#CC5=CCCCC5)cc43)[C@@H](C(=O)O)[C@H]12`, the composite z-score came out at 1.56. Regarding `CC(=O)Nc1cc(Br)ccc1C(=O)O`, the composite z-score was -0.387.

Regarding `CC(C)(C)OC(=O)CC[C@@]1(C(=O)O)N=C(c2ccc(OCCCO)cc2)O[C@@H]1c1ccccc1N=[N+]=[N-]`, the composite z-score turned out to be 1.56.
